# The list is not random: actives were taken first. Their share in the collection is about 0.93%.
# AGP1 TOR yeast: modulators of AGP1-GFP expression in yeast TOR pathway, primary screen, cell-based, multiplex flow cytometry, S. cerevisiae, MLPCN library | 3 h; GFP as percent of DMSO wells | GFP response vs DMSO, % at 10 µM | 320,000 tested, 0.02% active | AID 2066, 2009;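 active = GFP response relative to DMSO above a set limit, near screen average plus 3 SD, cut at about 150% in these data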;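 also: median GFP channel fluorescence of the gated AGP1 strain per well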
# RPL19A TOR yeast: RPL19A-GFP expression modulators in yeast, primary screen, cell-based, S. cerevisiae, multiplex flow cytometry, MLPCN; S. cerevisiae RPL19A-GFP strain, 3 h; stronger effect = lower value; percent response vs DMSO, % at 10 µM; 330,000 tested, 0.3% active;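 active = percent response vs DMSO below 50%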;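 also: median channel GFP fluorescence of the barcoded RPL19A-GFP strain; ratio of sample median GFP to plate DMSO average so 100% = DMSO; lower means less RPL19A-GFP as with rapamycin TOR inhibition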
# LAP4-GFP MLPCN: modulators of LAP4-GFP expression in yeast, primary screen, S. cerevisiae, multiplex flow cytometry, MLPCN library | 3 h; median GFP as percent of DMSO wells | 320,000 tested, 0.34% active | AID 2023, 2009 | GFP response vs DMSO, % at 10 µM;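 active = GFP response vs DMSO above a set limit, about the screen mean plus 3 SD, cut at about 150% in these data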
# CIT2 TOR yeast: modulators of CIT2-GFP expression in yeast, primary screen, S. cerevisiae, GFP fusion, multiplex flow cytometry, MLPCN library. 320,000 tested, 0.065% active. GFP response vs DMSO, % at 10 µM. S. cerevisiae CIT2-GFP strain, 3 h; 100 means same as DMSO wells;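 active = GFP response relative to DMSO above a set limit, near the screen mean plus 3 SD, cut at about 150% in these data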;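 also: ratio of well median GFP fluorescence to mean of DMSO wells on the plate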
# MEP2 TOR yeast: modulators of MEP2-GFP levels in yeast, primary screen, S. cerevisiae, multiplex flow cytometry, MLPCN library; S. cerevisiae MEP2-GFP strain, 3 h; 100% = DMSO control level; GFP response vs DMSO, % at 10 µM; 330,000 tested, 0.51% active; AID 2016, 2009;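 active = GFP response versus DMSO above a set limit, roughly screen mean plus 3 SD, cut at about 180% in these data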;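 also: median GFP fluorescence of the barcode-gated MEP2-GFP cells per well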
# LAP4 cherry2: LAP4-GFP expression modulators in yeast, confirmation, cell-based, second cherry pick, flow cytometry. 590 tested, 20% active. AID 2621, 2010. S. cerevisiae LAP4-GFP strain, 3 h. GFP response vs DMSO, % at 10 µM. shares compounds with LAP4-GFP MLPCN;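 active = GFP signal as percent of the solvent control above about 150%, meaning raised reporter expression, limit read from the data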;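 also: ratio of well median GFP fluorescence to plate DMSO mean so 100% = DMSO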
# MEP2 cherry2: modulators of MEP2-GFP levels in yeast, confirmation, S. cerevisiae, flow cytometry GFP, second cherry picks | shares compounds with LAP4-GFP MLPCN | S. cerevisiae MEP2-GFP strain, 3 h | GFP response vs DMSO, % at 10 µM | 590 tested, 10% active | AID 2622, 2010;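 active = GFP signal above 150% of the solvent control wells, that is a rise of more than half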;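 also: median channel GFP fluorescence of all gated yeast cells per well; ratio of median GFP to plate DMSO average so 100% = DMSO level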
# RPL19A-GFP pick2: RPL19A-GFP modulators in TOR pathway yeast, confirmation, cell-based, S. cerevisiae, flow cytometry, second cherry pick | shares compounds with LAP4-GFP MLPCN | S. cerevisiae RPL19A-GFP strain, 3 h; stronger effect = lower value; 100% means same as DMSO wells | GFP response vs DMSO, % at 10 µM | 590 tested, 3% active | AID 2623, 2010;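 active = under 65% GFP response relative to DMSO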;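 also: median GFP channel fluorescence per well over the all cells gate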
# CIT2 GFP CP2: modulators of CIT2-GFP expression in yeast, confirmation, flow cytometry, second cherry pick, single plex. shares compounds with LAP4-GFP MLPCN. S. cerevisiae CIT2-GFP strain, 3 h; DMSO control wells read 100%. GFP response vs DMSO, % at 10 µM. 590 tested, 8% active;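 active = GFP response vs DMSO above about 150%, limit read from the data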;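 also: median green fluorescence per well over all gated yeast cells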
# AGP1-GFP pick2: AGP1-GFP expression modulators, hit retest, confirmation, cell-based, flow cytometry, S. cerevisiae, cherry pick set 2; shares compounds with LAP4-GFP MLPCN; S. cerevisiae AGP1-GFP strain, 3 h; 590 tested, under 10 active; percent response vs DMSO, % at 10 µM;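 active = over 150 percent of DMSO response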;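 also: median GFP channel fluorescence over all cells without mother daughter split; sample median GFP divided by mean DMSO control so 100% equals DMSO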
# s288c autofluor: compound autofluorescence in yeast s288c, dose response, artefact control for yeast TOR pathway GFP screen, s288c strain; 610 tested, under 10 active; fluorescence change (kMESF span) at 33 µM; shares compounds with LAP4-GFP MLPCN; AID 2757, 2010; S. cerevisiae s288c, 520 nm autofluorescence, flow cytometry, 3 h; stronger effect = higher value; zero means same as solvent-only cells;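 active = fluorescence span over the dose series, or activity score, above about 33, limit read from the data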
# s288c autofl DR: autofluorescence of compounds in yeast s288c, dose response, artefact control for yeast TOR pathway GFP screen, primary hits, KU SAR, s288c parental. fluorescence change (span) at 33 µM. shares compounds with LAP4-GFP MLPCN. S. cerevisiae s288c parental, compound autofluorescence, flow cytometry, 3 h. AID 488829, 2010. 110 tested, under 10 active;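 active = fluorescence change span, or the activity score built from it, above 25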
# TORC1 bypass gr: wild-type yeast growth inhibition sparing TORC1 bypass cells, mechanism study for yeast TOR pathway GFP screen, BY4741 wild type, TORC1 bypass strain; shares compounds with LAP4-GFP MLPCN; S. cerevisiae BY4741 spot growth rating, 48-72 h; stronger effect = lower value; growth rating (0-3) at 30 µM; 120 tested, under 10 active;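 active = growth rating at most 1 for wild type yeast while the TORC1 bypass strain still grows fully, rated 3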
# * hit, by the source's call; ? = inconclusive; . = no result shown; + = active, no number.
SMILES,AGP1 TOR yeast,RPL19A TOR yeast,LAP4-GFP MLPCN,CIT2 TOR yeast,MEP2 TOR yeast,LAP4 cherry2,MEP2 cherry2,RPL19A-GFP pick2,CIT2 GFP CP2,AGP1-GFP pick2,s288c autofluor,others
O=C(Nc1ccc(Br)cc1Br)C1CC(=O)N(Cc2ccccc2)C1 (centres undefined),87.4,84.7,86.2,96.9,94.3,.,.,.,.,.,.,
Cc1cc(C)c(OCC(=O)Nc2nc(-c3ccccn3)cs2)c(C)c1,74.9,88.5,152.5*,78.1,83.5,.,.,.,.,.,0.3,
CCN(Cc1ccccc1)C(=O)C(=O)c1cn(CC(=O)N2CCCC2)c2ccccc12,111.6,101.6,101.7,178.0*,104.7,98.1,101.5,100.0,106.3,102.2,.,
O=C(O)c1ccc(N2CC3CC(C2)c2cccc(=O)n2C3)c(NC(=S)Nc2ccc(Br)cc2)c1 (centres undefined),93.2,88.9,97.7,92.5,90.4,.,.,.,.,.,.,
CC(C)(C)C1CCC(=NNC(=O)C(=O)NCc2ccco2)CC1 (centres undefined),82.9,60.3,87.9,84.2,114.7,96.2,98.2,98.5,105.2,100.3,.,
CCOc1ccccc1C(=O)N(CCC(=O)OC)c1ccccn1,93.0,95.3,85.4,93.0,90.1,.,.,.,.,.,.,
Oc1ccc(Cl)cc1/C=N/c1nccs1,108.0,100.7,101.1,108.0,102.2,.,.,.,.,.,.,
COc1cccc(N=CC2=C(O)CCCC2=O)c1,99.0,93.2,106.1,92.3,101.7,.,.,.,.,.,.,
CNc1nc(N)c([N+](=O)[O-])c(Nc2ccc(Cl)cc2)n1,.,.,.,.,.,.,.,.,.,.,.,s288c autofl DR=0.05;TORC1 bypass gr=3
COc1ccc(CCN(C)C2CCCN(S(=O)(=O)c3ccc(C)cc3)C2)cc1OC (centres undefined),109.1,107.3,98.5,113.5,101.6,.,.,.,.,.,.,
FC(F)(F)c1ccccc1-n1ccnc1,74.7,89.3,108.4,72.0,99.2,.,.,.,.,.,.,
COc1ccccc1C(=O)NNC(=S)NC(=O)c1cccs1,126.0,125.0,185.9*,121.7,108.4,.,.,.,.,.,0.2,
CCN(CC)C(=O)Cn1cc(C(=O)C(=O)NCCc2ccc(S(N)(=O)=O)cc2)c2ccccc21,108.9,106.0,109.3,103.1,106.0,.,.,.,.,.,.,
Cc1cc(NC(=O)COC(=O)C2CSC3(C)CCC(=O)N23)ccc1Br (centres undefined),93.0,92.9,87.2,92.2,88.4,.,.,.,.,.,.,
Cn1c(C(=O)N2CCOCC2)cc2c(=O)n3ccccc3nc21,?,61.0,64.1,?,142.6,.,.,.,.,.,.,
O=C(Nc1ccc(Nc2ccccc2)cc1)C(Cl)Cl,86.8,97.6,108.9,73.8,86.9,.,.,.,.,.,.,
CN(C)c1ccc(N=Cc2nc(-c3ccccc3)oc2OC(=O)c2cccc(Cl)c2)cc1,102.5,104.6,95.4,105.5,98.8,.,.,.,.,.,0.71,
O=C(CSc1nnnn1-c1ccc(F)cc1F)Nc1ccccc1F,85.0,93.1,82.0,89.2,100.7,.,.,.,.,.,.,
Cc1ccc(C(=O)Oc2oc(-c3ccccc3)nc2C=Nc2ccc(N(C)C)cc2)cc1,95.0,104.1,101.2,90.7,93.7,.,.,.,.,.,1.02,
CC(=O)CSc1ncnc2c1cnn2-c1ccccc1,102.7,120.1,148.5,202.7*,182.8*,.,.,.,.,.,0.1,
COc1ccc(Cl)cc1C(Nc1cccnc1)c1ccc2cccnc2c1O (centres undefined),106.4,85.1,191.7*,89.9,99.3,.,.,.,.,.,1,
Nc1nc(NCc2ccccc2)nc(Nc2ccc(F)cc2)c1[N+](=O)[O-],112.7,104.9,101.0,103.7,106.4,.,.,.,.,.,.,
COc1ccc(Nc2cc(C(=O)NCCCOC(C)C)c3ccccc3n2)c(OC)c1,94.6,102.3,108.6,114.9,140.4,.,.,.,.,.,.,
CCn1c(C)cc(C(=O)CN2C(=O)c3ccccc3S2(=O)=O)c1C,97.2,93.9,92.2,87.7,97.1,.,.,.,.,.,.,
COc1ccc(C(=O)Nc2ccccc2C(=O)Nc2cccnc2)cc1,98.3,96.7,94.2,89.8,98.8,.,.,.,.,.,.,
COc1cccc(N=Cc2nc(-c3ccccc3)oc2OC(C)=O)c1,.,99.4,.,.,88.9,.,.,.,.,.,-0.2,
Cc1ccc(Nc2ccc(-n3ccnc3)nn2)cc1C,30.3,53.2,96.6,79.5,156.5,103.2,103.1,100.6,100.1,96.7,.,
Cc1ccc(CNC(=O)C2CC(=O)N(C3CCCC3)C2)cc1 (centres undefined),96.8,96.8,100.9,90.9,92.6,.,.,.,.,.,.,
NC(=O)C1CCN(C(=O)c2ccc(-c3ccccc3Cl)o2)CC1,97.5,97.5,99.6,95.0,92.9,.,.,.,.,.,.,
CN(C)c1ccc(/C=C/c2cc[n+](C)cc2)cc1,123.0,116.4,198.8*,181.8*,248.7*,.,.,.,.,.,11,
